Screens from PubChem.
KCNQ2 pot: KCNQ2 (rat) channel potentiation; O88943; CHO-K1 KCNQ2, FluxOR thallium flux fluorescence; stronger effect = higher value; B-score at 10 µM; hit rate 0.54% among 310,000; AID 2239;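 active = fluorescence ratio B-score at least 3 SD of library B-scores, with initial fluorescence B-score within 3 of them, cut at about 5.3 in these data; same plate scores as AID 2156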;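 note: B-score of peak minus minimum over baseline fluorescence ratio after K+ and Tl+ stimulus; positive B-score means potentiation of KCNQ2 with more thallium influx and brighter signal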
KCNQ2 block: blocks the rat KCNQ2 potassium channel. O88943. CHO-K1 KCNQ2, FluxOR thallium flux, 20 min; stronger effect = lower value. B-score at 10 µM. hit rate 1.1% among 310,000. AID 2156;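 active = fluorescence ratio B-score at most minus 3 library SDs, with starting brightness B-score within 2 library SDs, cut at about -5.5 in these data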
Kir21 confirm: confirmation of mouse Kir2.1 potassium channel inhibitors. hit rate 41% among 2,300. Tl flux remaining, % of negative control (stronger effect = lower value), % at 10 µM. AID 2032. Kir2.1-expressing cells, FluxOR thallium flux fluorescence; stronger effect = lower value. shares compounds with KCNQ2 pot;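 active = Primary-screen hit whose thallium flux fell at least 3 control SD below untreated wells in both duplicates, with normal baseline fluorescence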;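 note: 0% = blank wells without stimulus and 100% = stimulated no-compound controls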
HEK293 Tl flux: alters thallium flux in parental HEK293 cells, Kir2.1 counter-screen | FluxOR thallium flux fluorescence; 0% = unstimulated blank wells | FluxOR signal as % of negative control (100 = no effect), % at 10 µM | hit rate 19% among 2,300 | shares compounds with KCNQ2 pot;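 active = dye signal at least 3 control SD above or below untreated wells in both duplicates, raw fluorescence within 3, either direction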;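 note: percent is based on the flux ratio of peak minus minimum fluorescence over baseline F0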
CHO-K1 ctr: alters thallium flux in parental CHO-K1 cells, KCNQ2 counter-screen; shares compounds with KCNQ2 pot; FluxOR thallium flux fluorescence; zero = vehicle mean+3SD, 100% = vehicle-minus-blank window; activity increase over 3SD of controls, % at 10 µM; hit rate 43% among 1,200; AID 2282;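 active = signal rise of at least 3 SD above the untreated control mean, in both duplicate wells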;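 note: counter screen of KCNQ2 potentiator hits so any rise reflects channel-independent effects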
KCNQ1 sel pot: selectivity of KCNQ2 potentiators: effect on human KCNQ1; activation over 3SD threshold, % at 10 µM; hit rate 28% among 1,200; shares compounds with KCNQ2 pot; AID 2283; CHO KCNQ1 stable, FluxOR thallium flux fluorescence; beyond 3SD, as % of vehicle-control signal;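 active = fluorescence ratio rise of at least 3 SD of vehicle wells above their mean, in both replicate wells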;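 note: 0% = vehicle mean plus 3 SD and 100% = vehicle minus unstimulated blank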
Target sequence (P51787 whole entry, looked up): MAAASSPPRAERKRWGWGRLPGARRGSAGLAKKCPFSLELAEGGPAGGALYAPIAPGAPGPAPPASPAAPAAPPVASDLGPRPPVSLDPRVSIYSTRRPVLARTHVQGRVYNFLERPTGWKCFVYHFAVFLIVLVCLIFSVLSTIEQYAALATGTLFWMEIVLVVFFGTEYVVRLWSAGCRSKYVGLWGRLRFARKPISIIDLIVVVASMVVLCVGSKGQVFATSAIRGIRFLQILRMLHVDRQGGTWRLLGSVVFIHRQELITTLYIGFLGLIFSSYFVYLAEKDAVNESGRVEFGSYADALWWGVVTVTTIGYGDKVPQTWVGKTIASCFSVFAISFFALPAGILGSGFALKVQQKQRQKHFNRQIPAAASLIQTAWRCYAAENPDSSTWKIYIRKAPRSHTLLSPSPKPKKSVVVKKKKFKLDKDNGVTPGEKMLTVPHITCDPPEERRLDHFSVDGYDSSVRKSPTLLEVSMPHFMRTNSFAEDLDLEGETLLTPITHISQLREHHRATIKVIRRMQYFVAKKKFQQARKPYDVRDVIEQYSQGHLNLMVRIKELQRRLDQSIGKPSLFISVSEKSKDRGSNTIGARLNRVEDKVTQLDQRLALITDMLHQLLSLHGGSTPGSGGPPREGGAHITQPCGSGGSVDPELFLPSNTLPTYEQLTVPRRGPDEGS
KCNQ2 pot confirm: confirmation of rat KCNQ2 potassium channel potentiators | shares compounds with KCNQ2 pot | CHO-KCNQ2 cells, FluxOR thallium flux fluorescence | potentiation, less the hit threshold, % at 10 µM | hit rate 68% among 1,200 | AID 2287;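 active = fluorescence ratio rising 3 SD or more over the vehicle control mean in both replicates, plus primary screen hit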;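 note: peak minus minimum thallium fluorescence divided by baseline after K/Tl stimulus; 0% = vehicle mean plus 3 SD and 100% = vehicle minus unstimulated blank difference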
Kir21 spec: mouse Kir2.1 off-target activity of KCNQ2 potentiators; shares compounds with KCNQ2 pot; HEK293 Kir2.1, FluxOR thallium flux fluorescence; activity over 3SD threshold, % at 10 µM; hit rate 2% among 1,200;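 active = fluorescence ratio rise of at least 3 SD above the vehicle-control mean, seen in both replicates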;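 note: 0% = vehicle mean plus 3 SD and 100% = vehicle minus no-stimulus blank window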
KCNQ2 W236L MoA: potentiates the retigabine-insensitive rat KCNQ2 W236L mutant channel | shares compounds with KCNQ2 pot | CHO KCNQ2-W236L, automated patch clamp current | current increase over 3SD of negative controls (%), stronger effect = higher value, % at 25 µM | hit rate 10% among 940;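 active = current increase at least 3 SD of the untreated controls above them in both duplicate recordings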
Active calls of the source: *; i = inactive; x = no result shown. This is a sample that favours compounds with a hit; in the whole collection about 1.6% have one here.

SMILES	KCNQ2 pot	KCNQ2 block	Kir21 confirm	HEK293 Tl flux	others
CS(=O)(=O)c1ccc(NC(=O)C2CC(=O)N(c3ccc4c(c3)OCCO4)C2)cc1 (stereo not given)	x	i	x	x
CCOc1ccccc1NC(=O)NC(C)c1ccc2c(c1)OCO2 (stereo not given)	5.8*	i	i	i	CHO-K1 ctr=4.2*;KCNQ1 sel pot=73*;KCNQ2 pot confirm=25*;Kir21 spec=-37;KCNQ2 W236L MoA=i
Cc1ccc(S(=O)(=O)c2c(N)n(NC(=O)c3ccccc3C)c3nc4ccccc4nc23)cc1	5.3	i	i	i	CHO-K1 ctr=98*;KCNQ1 sel pot=-8;KCNQ2 pot confirm=-3;Kir21 spec=-39;KCNQ2 W236L MoA=i
Cc1ncc(CO)c(/C=N/NC(=O)c2cc3c(s2)CCCC3)c1O	x	i	x	x
O=C(CN(C(=O)Cn1nnc(-c2ccc(F)cc2)n1)c1ccc(F)cc1)NC1CCCC1	0.03	i	x	x
COc1cccc(NC(=O)C2CCCCC2)c1	4.5	i	x	x
CCNC(=O)c1ccccc1SCC(=O)Nc1ccc(F)cc1	2.2	i	x	x
CN(C(=O)CSc1ncnc2sc(-c3ccccc3)cc12)C1CCS(=O)(=O)C1 (stereo not given)	20*	i	i	448%*	CHO-K1 ctr=0.0*;KCNQ1 sel pot=-19;KCNQ2 pot confirm=76*;Kir21 spec=-21;KCNQ2 W236L MoA=i
COc1ccccc1NC(=O)C1CCCN(S(=O)(=O)c2ccc3c(c2)CC(C)N3C(C)=O)C1 (stereo not given)	x	i	x	x
C=CCOc1c(Br)cc(CNc2ccc3[nH]c(=O)[nH]c3c2)cc1OCC	0.68	i	x	x
NC(=O)c1sc2nc(N3CCCCC3)c3c(c2c1N)CCCC3	6.7*	i	i	i	CHO-K1 ctr=10*;KCNQ1 sel pot=-12;KCNQ2 pot confirm=-5;Kir21 spec=-29;KCNQ2 W236L MoA=i
CN(C1CCCCC1)S(=O)(=O)c1ccc2[nH]c(=O)oc2c1	1.1	i	x	x
Cc1cc(C)cc(OCC(=O)N/N=C/c2ccco2)c1	x	i	x	x
N#C/C(=C\c1ccc(Cl)cc1)c1n[nH]c(Cn2cncn2)n1	x	i	x	x
C=CCc1ccc(OCCN2CCc3ccccc3C2)c(OC)c1	0.84	i	20%*	i
CC(=O)Oc1c(-c2ccc(Br)o2)oc2ccccc2c1=O	16*	i	i	462%*	CHO-K1 ctr=114*;KCNQ1 sel pot=-8;KCNQ2 pot confirm=62*;Kir21 spec=-19;KCNQ2 W236L MoA=i
CN1CCN(C(=O)/C(=C\c2cccnc2)NC(=O)c2cccc(Br)c2)CC1	0.36	i	x	x
Cc1nn(C)c(C)c1/C=C1/SC(=S)NC1=O	1.2	i	x	x
O=C(COc1cccc2ccccc12)Nc1ccc(Cl)cc1C(=O)O	7.2*	i	i	129%*	CHO-K1 ctr=-2;KCNQ1 sel pot=-1;KCNQ2 pot confirm=23*;Kir21 spec=-31;KCNQ2 W236L MoA=i
O=C(CS(=O)(=O)c1ccc(Cl)cc1)Nc1nnc(-c2cccs2)o1	x	i	x	x
CCOC(=O)N1CCN(C(=O)COc2ccc3ccccc3c2Br)CC1	8.7*	i	i	i	CHO-K1 ctr=13*;KCNQ1 sel pot=18*;KCNQ2 pot confirm=11*;Kir21 spec=-30;KCNQ2 W236L MoA=i
O=C(CN1C(=O)NC2(CCCc3ccccc32)C1=O)NCc1ccc(Cl)cc1Cl (stereo not given)	x	i	x	x
O=C(Nc1ccccc1)Nc1ncc([N+](=O)[O-])s1	7.8*	i	i	i	CHO-K1 ctr=-23;KCNQ1 sel pot=90*;KCNQ2 pot confirm=15*;Kir21 spec=-67;KCNQ2 W236L MoA=i
CCOC(=O)C(=Cc1cc(=O)c(OC)co1)C(=O)OCC	2.9	i	i	i
Cc1ccc(-c2cc(C(=O)Nc3nccs3)c3ccccc3n2)c(C)c1	x	i	x	x
SMILES	KCNQ2 pot	KCNQ2 block	Kir21 confirm	HEK293 Tl flux	others
COc1ccc2[nH]cc(CCNC(=O)CS(=O)(=O)Cc3ccccc3)c2c1	x	i	x	x
CC1(C)NC(=O)N(CC(=O)N2CCCC(C(F)(F)F)C2)C1=O (stereo not given)	1.4	i	x	x
COc1ccc(CCNCC(O)COc2cccc(C(C)=O)c2)cc1OC (stereo not given)	0.95	i	x	x
COC(=O)c1cn(C(=O)c2ccc(F)cc2)c2ccccc12	x	i	x	x
Cc1ccc(CNCCC2=CCCCC2)cc1	0.75	i	38%*	68%*
O=C1ON=C(c2ccc(Cl)cc2)/C1=C/c1ccc(O)cc1	-7.4	-7.4*	58%*	i
